The other results are listed elsewhere or left out. A number with no mark means an inactive call. No stated cut-off is given here; in the data, active means inhibition above about 18%; inactive means the rest.
Molecular target: Troponin I, cardiac muscle (Homo sapiens) + Troponin T, cardiac muscle (Homo sapiens) + Troponin C, slow skeletal and cardiac muscles (Homo sapiens) (UniProt P19429+P45379+P63316)
Assay: cardiac RTF calcium sensitivity inhibitors, confirmation, biochemical, fluorescence readout (AID 504635)
Conditions: reconstituted cardiac thin filaments, at 7.15 µM, stronger effect = higher value

## COC1=C[C@@H]2[C@@H]3Cc4ccc(OC)c(O)c4[C@]2(CCN3C)CC1=O
  inhibition: -1.97%

From PubChem BioAssay AID504635 (The Scripps Research Institute Molecular Screening Center, 2011)
